# Compound activity: PubChem BioAssay, Center for Chemical Genomics, University of Michigan
# A selection: hits, their analogues and other compounds. The true share with any hit is near 0.86%.
# CDC25B-CDK2 inh – human CDC25B-CDK2/CyclinA binding inhibition; HTRF CDC25B-CDK2/CyclinA binding, anti-His/anti-Flag; active compounds read high; z-score (no concentration beside the values); 94,000 compounds, 0.72% hits; AID 1259370; in the data active = z-score above about 3.2
# HIV TAR-Tat – HIV-1 TAR-Tat binding disruption; HIV-1 TAR RNA, Tat peptide displacement FRET; active compounds read high; z-score (concentration not given with the values); 100,000 compounds, 0.6% hits; active = z-score of 3 or more in at least 2 runs
# Numbers without * were called inactive; . = no result shown.
SMILES,CDC25B-CDK2 inh,HIV TAR-Tat
CCc1ccc(CN2CCN(Cc3cc(Br)ccc3O)CC2)cc1,-0.94,1.31
O=C1c2ccccc2C(=O)N1CN(Cc1csc2ccccc12)CN1C(=O)c2ccccc2C1=O,-1.24,.
Cc1nn(-c2ccccc2)c2c1C(c1ccsc1)SCC(=O)N2 (stereo not given),-1.37,1.05
O=C(NCCOC(=O)C(Cl)(Cl)Cl)C(Cl)(Cl)Cl,-1.84,.
CCCCCCC(C)(C)c1ccc([C@@H]2C[C@@H](O)CC[C@H]2CCCO)c(O)c1,.,1.14
CCCCCCCCCOc1ccc2[nH]cc(CCN)c2c1,.,0.89
COc1nc(NC(C)C)nc(NC(C)C)n1,.,-0.86
c1ccc(-n2cccc2-c2nc(N3CC3)nc(N3CC3)n2)cc1,15.8*,.
CC(=O)N1c2ccccc2C(=O)C1N1CC=C(c2ccccc2)CC1 (stereo not given),.,0.06
CC[C@@H](CO)NC(=O)[C@@H]1C=C2c3cccc4[nH]cc(c34)C[C@H]2N(C)C1,4.21*,0.85
CCc1cccc(C)c1-n1nnnc1C1(N2CCOCC2)CCCCC1,.,0.74
[Cl-].[Cl][Pt].[NH2-].[NH2-].c1ccncc1,3.73*,.
COc1ccc(CCNCc2ccc(OC)c(OC)c2)cc1OC,-0.56,-1.21
COc1cc2c3c(c1OC)-c1ccccc1CC3N(C)CC2 (stereo not given),.,-9.24
COc1cccc(CN2CCN(Cc3cc(Br)ccc3O)CC2)c1,16.1*,0.7
O=C1C2CCN(CC2)C1Cc1ccco1 (stereo not given),11.9*,.
Cc1ccc(C(=O)C2CN3CCC2CC3)cc1 (stereo not given),-2.77,1.38
CCn1nc(-c2ccccc2)nc2c(=O)n(C)c(=O)nc1-2,-0.92,-7.67
COc1ccc(Cc2nccc3cc(OC)c(OC)cc23)cc1OC,13.3*,1.56
CC(C)=CCCC1=CC(=O)c2c(O)ccc(O)c2C1=O,.,33.7*
Brc1ccc(CN2CCNCC2)cc1,-1,.
CCCCC/C=C\C/C=C\C/C=C\C/C=C\CCCC(=O)Nc1ccc(O)cc1,.,0.43
CCC(C)C(=O)O[C@H]1[C@H](O)C2C(CN3CC(C)CCC3[C@@]2(C)O)C2C[C@]34O[C@]5(O)C(OC(=O)C(C)(O)C(C)O)CC[C@@]3(C)C5C(OC(C)=O)[C@@H](OC(C)=O)C4[C@@]21O (stereo not given in full),.,0.53
O=S1(=O)N(Cc2ccc(F)cc2)CCCN1Cc1cccc(Cl)c1,.,-0.36
O=[N+]([O-])c1ccc(O)c([N+](=O)[O-])c1,.,1.92
SMILES,CDC25B-CDK2 inh,HIV TAR-Tat
CC[C@@H](CO)NC(=O)[C@@H]1C=C2c3cccc4c3c(cn4C)C[C@H]2N(C)C1,1.05,.
CC[C@@H](C)C(=O)O[C@H]1[C@H](O)[C@H]2[C@@H](CN3C[C@@H](C)CC[C@H]3[C@@]2(C)O)[C@@H]2C[C@]34OC5(O)[C@@H](OC(=O)C(C)(O)C(C)O)CC[C@@]3(C)[C@@H]5[C@@H](OC(C)=O)[C@@H](OC(C)=O)[C@H]4[C@@]21O (stereo not given in full),.,10*
O=C1C2CCN(CC2)C1Cc1ccc(OCCOc2ccccc2)cc1 (stereo not given),-0.64,0.32
Cn1nc(-c2ccccc2)nc2c(=O)n(C)c(=O)nc1-2,5.75*,-4.67
O=[N+]([O-])c1cc(O)c(O)c([N+](=O)[O-])c1,-3.65,9.53*
COC(=O)c1nc(-c2ccc(C)cc2)sc1[P+](c1ccccc1)(c1ccccc1)c1ccccc1,-1.49,.
COc1cc2c(cc1O)CC1c3c(cc(O)c(OC)c3-2)CCN1C (stereo not given),.,7.69*
Cc1cccc(C)c1NC(=O)CN1CCCC1=O,-1.09,.
